Holding throughout (design): scale not given: direction of the effect not stated beside the values
For assay [1], the target named is Protein translocase subunit SecA (Escherichia coli (strain K12)) (UniProt P10408). In words: Assay to Identify E. coli SecA ATPase Inhibitors. In kind it is functional. The conditions noted are these: 30 µM.
Assay [2] has as its target T1, Ubiquitin-activating enzyme e1, putative (Leishmania donovani (strain BPK282A1)) (UniProt E9BSI1).
T1 sequence (whole entry): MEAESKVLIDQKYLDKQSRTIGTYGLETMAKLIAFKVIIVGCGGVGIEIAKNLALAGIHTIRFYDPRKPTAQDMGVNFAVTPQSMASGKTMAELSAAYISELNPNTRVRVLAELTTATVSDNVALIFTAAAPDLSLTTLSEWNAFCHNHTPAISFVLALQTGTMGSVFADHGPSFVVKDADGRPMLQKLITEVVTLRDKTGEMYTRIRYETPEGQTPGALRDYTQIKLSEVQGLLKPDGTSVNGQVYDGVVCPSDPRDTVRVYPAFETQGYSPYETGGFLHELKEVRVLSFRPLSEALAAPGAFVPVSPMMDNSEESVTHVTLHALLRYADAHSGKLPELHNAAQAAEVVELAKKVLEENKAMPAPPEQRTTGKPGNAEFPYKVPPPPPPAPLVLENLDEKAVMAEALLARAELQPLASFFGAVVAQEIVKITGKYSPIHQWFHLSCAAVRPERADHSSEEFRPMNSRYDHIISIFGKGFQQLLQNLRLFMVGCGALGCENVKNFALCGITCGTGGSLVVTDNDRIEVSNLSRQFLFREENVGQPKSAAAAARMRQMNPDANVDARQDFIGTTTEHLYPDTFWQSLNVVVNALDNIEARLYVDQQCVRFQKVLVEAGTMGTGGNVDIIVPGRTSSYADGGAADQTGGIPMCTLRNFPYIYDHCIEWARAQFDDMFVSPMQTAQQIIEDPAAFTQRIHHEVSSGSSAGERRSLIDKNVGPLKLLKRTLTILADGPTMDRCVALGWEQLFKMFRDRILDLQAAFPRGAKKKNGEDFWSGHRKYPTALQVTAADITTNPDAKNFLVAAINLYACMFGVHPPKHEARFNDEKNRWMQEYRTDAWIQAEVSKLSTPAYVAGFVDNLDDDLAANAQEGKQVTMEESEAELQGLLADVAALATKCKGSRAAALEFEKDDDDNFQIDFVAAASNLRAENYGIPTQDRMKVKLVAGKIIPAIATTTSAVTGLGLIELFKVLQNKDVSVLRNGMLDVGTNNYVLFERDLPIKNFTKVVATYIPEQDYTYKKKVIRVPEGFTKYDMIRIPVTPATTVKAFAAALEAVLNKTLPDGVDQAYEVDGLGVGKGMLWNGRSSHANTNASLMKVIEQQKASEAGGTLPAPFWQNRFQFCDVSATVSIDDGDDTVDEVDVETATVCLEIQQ
Briefly: Leishmania donovani Ubiquitin Activating Enzyme (LdE1). The class given is functional. The conditions noted are these: 30 µM.

Assay [3] concerns the target AMP-activated protein kinase, AMPK (Homo sapiens) (UniProt P54646+O43741+P54619+Q9UGJ0+Q9Y478+Q13131+Q9UGI9). In words: AMP-dependent Kinase enzyme assay. An in vitro enzyme assay that detects ADP turnover that is directly proportional to AMPK activity. This uses naive AMPK that is activated during the assay with MK-8722. The conditions noted are these: 30 µM. In kind it is functional.

For assay [4], the target named is Sialic acid-binding Ig-like lectin 9 (Homo sapiens) (UniProt Q9Y336). Briefly: Hs-Siglec9 ALPHAscreen SOP 20170721. The following applies: 10 µM. On the technique in general: In Alpha technology, singlet oxygen from a donor bead excites a nearby acceptor bead.
The test system of the next assay is Trypanosoma cruzi. In words: Trypanosoma cruzi phosphomannomutase and mannose-1-phosphate guanylyltransferase assay. The conditions noted are these: 10 µM. In kind it is functional.
In assay [5] the target is T2, Arginase-2, mitochondrial (Homo sapiens) (UniProt P78540).
T2 sequence (whole entry): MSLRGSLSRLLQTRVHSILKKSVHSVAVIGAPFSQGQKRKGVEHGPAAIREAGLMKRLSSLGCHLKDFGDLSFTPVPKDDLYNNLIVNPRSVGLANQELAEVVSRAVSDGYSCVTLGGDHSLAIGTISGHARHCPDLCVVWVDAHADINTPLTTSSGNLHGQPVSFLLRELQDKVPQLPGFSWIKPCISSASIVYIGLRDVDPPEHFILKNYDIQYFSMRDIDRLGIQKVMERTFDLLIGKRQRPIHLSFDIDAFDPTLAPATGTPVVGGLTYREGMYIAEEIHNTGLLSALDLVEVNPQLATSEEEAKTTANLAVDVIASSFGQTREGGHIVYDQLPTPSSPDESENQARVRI
In words: in vitro enzyme assay to detect the production of urea directly proportional to the activity of Arginase II. Note: in the data most compounds retested in dose-response had high values. In kind it is functional. The conditions noted are these: 33.3 µM.

Assay [6] addresses T3, Proteasome subunit beta (Trypanosoma cruzi) (UniProt O96673).
T3 sequence (whole entry): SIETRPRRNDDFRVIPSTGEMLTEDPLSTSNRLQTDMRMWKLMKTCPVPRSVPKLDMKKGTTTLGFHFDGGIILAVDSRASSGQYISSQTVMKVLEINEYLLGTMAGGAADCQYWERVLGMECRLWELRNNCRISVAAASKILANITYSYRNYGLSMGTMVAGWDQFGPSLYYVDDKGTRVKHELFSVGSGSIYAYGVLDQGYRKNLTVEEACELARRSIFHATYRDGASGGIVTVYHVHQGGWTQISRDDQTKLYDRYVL
In words: Trypanosoma cruzi proteasome chymotrypsin-like activity (TcProtChymo) assay. Note: in the data most compounds retested in dose-response had high values. The following applies: 9.37 µM. In kind it is functional.

A further assay is filed under the species Homo sapiens. In words: To identify inhibition of the IFN signalling (Jak-Stat) pathway via expression of an eGFP reporter gene under the control of an IFN-stimulated response element (ISRE) containing MxA promoter. In kind it is functional. The conditions noted are these: 30 µM. (In general: In a reporter assay the amount or activity of a reporter protein is the signal.)

Assay [7] concerns the target T4, Tyrosyl-tRNA synthetase, putative (Trypanosoma cruzi (strain CL Brener)) (UniProt Q4DSP6).
T4 sequence (whole entry): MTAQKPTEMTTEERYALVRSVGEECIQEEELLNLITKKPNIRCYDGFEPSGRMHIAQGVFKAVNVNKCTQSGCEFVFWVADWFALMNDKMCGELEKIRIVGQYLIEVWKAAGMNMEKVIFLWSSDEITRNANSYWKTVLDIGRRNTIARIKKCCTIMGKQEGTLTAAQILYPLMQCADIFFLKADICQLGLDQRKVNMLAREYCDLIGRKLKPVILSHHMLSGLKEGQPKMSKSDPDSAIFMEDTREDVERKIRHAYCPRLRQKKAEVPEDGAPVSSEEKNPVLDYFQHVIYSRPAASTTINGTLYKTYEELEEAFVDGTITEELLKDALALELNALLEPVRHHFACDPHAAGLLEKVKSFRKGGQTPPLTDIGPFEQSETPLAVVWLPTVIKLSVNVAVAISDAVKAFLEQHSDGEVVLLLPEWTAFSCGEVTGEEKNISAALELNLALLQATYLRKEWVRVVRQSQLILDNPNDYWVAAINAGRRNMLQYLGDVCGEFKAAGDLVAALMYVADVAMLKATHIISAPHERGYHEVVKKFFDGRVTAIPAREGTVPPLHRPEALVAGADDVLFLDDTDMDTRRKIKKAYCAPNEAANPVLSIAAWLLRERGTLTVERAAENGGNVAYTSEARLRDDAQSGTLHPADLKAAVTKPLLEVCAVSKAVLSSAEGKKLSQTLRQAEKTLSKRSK
Briefly: Trypanosoma cruzi tyrosyl tRNA synthetase (TcYRS) _High Tyrosine SOP. Note: in the data most compounds retested in dose-response had high values. In kind it is functional. The following applies: 30 µM.

Assay [8] concerns the target T4, Tyrosyl-tRNA synthetase, putative (Trypanosoma cruzi (strain CL Brener)). Briefly: Trypanosoma cruzi tyrosyl tRNA synthetase (TcYRS) SOP. In kind it is functional. The following applies: 30 µM.
The target of assay [9] is Chromo domain-containing protein 1 (Saccharomyces cerevisiae (strain ATCC 204508 / S288c) (Baker's yeast)) (UniProt P32657). In words: ScCHD-1 Enzyme Inhibition Assay. Note: in the data most compounds retested in dose-response had high values. The class given is functional. The conditions noted are these: 30 µM.

For some of these results: Entries with a potency or affinity are not part of this list.

Sequence of Protein translocase subunit SecA (Escherichia coli (strain K12)) (P10408 whole entry): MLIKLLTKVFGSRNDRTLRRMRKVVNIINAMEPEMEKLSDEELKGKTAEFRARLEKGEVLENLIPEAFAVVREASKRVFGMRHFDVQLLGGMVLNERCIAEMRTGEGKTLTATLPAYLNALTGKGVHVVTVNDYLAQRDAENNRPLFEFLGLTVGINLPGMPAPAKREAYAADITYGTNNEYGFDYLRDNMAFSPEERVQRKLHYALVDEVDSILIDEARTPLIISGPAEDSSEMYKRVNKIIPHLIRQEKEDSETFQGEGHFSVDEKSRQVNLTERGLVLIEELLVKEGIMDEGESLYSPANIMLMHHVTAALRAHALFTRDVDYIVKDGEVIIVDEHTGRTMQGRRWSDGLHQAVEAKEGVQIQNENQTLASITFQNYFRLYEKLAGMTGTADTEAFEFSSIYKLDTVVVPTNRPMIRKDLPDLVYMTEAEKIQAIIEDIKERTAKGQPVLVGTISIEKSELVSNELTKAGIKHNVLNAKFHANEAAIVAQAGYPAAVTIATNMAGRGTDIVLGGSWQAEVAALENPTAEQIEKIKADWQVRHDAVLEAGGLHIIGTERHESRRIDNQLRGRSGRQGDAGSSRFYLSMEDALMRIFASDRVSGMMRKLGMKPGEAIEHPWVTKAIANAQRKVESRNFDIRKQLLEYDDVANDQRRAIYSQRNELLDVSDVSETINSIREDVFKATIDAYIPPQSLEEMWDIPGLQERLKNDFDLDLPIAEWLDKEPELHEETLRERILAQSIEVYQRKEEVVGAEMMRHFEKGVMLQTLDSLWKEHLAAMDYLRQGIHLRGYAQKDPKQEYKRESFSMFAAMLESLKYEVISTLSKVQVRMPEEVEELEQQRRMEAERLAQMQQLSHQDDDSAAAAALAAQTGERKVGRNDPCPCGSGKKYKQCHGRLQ
Sequence of Chromo domain-containing protein 1 (Saccharomyces cerevisiae (strain ATCC 204508 / S288c) (Baker's yeast)) (P32657 whole entry, the tested form may be a part): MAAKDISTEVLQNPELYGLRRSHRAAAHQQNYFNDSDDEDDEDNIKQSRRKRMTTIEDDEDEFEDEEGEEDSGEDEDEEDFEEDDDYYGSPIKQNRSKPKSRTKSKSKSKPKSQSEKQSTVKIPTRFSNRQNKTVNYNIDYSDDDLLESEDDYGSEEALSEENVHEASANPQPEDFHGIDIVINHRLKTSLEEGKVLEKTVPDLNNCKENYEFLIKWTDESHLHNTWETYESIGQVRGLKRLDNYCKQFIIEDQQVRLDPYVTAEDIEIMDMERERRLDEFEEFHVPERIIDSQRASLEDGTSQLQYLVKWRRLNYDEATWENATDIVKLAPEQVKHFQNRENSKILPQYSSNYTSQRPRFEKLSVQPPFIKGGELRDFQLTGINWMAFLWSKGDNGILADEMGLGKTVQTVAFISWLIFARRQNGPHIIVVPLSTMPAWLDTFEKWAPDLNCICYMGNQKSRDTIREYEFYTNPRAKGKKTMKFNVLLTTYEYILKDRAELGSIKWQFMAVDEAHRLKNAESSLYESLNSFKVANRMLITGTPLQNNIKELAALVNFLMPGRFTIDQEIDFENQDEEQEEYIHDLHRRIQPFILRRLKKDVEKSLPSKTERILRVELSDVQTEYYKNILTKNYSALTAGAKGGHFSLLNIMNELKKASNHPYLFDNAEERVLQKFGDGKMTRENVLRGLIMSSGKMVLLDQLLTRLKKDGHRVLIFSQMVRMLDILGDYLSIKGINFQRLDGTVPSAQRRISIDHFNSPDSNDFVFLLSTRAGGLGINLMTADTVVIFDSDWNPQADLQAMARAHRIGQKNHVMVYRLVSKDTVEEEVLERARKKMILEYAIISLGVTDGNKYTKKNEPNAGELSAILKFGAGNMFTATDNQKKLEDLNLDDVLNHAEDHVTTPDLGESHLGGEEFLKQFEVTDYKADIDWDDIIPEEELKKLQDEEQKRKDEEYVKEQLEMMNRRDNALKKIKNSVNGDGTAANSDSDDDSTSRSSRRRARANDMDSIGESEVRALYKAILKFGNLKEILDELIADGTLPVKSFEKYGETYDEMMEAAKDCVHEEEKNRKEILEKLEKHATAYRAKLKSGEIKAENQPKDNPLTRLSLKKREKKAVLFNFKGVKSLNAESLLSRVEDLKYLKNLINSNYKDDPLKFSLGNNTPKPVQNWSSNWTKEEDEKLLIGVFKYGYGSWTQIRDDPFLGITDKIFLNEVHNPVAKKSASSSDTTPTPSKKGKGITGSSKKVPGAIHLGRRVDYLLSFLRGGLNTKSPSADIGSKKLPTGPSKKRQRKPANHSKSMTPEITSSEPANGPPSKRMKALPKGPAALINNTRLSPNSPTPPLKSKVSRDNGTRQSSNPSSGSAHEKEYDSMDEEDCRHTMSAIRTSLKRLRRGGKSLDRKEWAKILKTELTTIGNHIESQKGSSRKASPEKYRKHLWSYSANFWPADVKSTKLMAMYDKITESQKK
Sequence of Sialic acid-binding Ig-like lectin 9 (Homo sapiens) (Q9Y336 whole entry): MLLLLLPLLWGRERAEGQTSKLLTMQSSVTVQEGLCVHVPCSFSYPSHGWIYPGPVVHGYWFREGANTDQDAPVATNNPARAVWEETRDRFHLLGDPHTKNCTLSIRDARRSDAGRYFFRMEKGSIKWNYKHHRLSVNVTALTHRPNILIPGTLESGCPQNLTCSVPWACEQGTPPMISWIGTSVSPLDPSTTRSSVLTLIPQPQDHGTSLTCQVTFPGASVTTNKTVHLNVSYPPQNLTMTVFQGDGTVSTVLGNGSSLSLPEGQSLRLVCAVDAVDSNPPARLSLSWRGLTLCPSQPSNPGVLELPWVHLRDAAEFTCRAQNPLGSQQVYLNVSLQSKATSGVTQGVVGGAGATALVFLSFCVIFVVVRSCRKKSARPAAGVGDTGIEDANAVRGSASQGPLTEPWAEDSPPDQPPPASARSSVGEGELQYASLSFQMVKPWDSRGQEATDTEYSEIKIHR

Take `Cc1cc(C)n(CC2CN(Cc3nnsc3Cl)CCO2)n1` (stereo not drawn): the Percent Effect in [1] was -1.37%; in assay [2], 21.1%; in assay [3], 3.21%; in [4] it was 2.78%; in the assay with Trypanosoma cruzi, -2.82%; in [5], -4.21%. The Percent Effect was 14.7% in assay [6]; -18.7% in the assay listed under Homo sapiens; 4.41% in assay [7]; 17.1% in assay [8]; -7.75% in assay [9].

As to `Cn1cccc1CCC(=O)N1CCC2(CC1)c1ccccc1CC2O` (stereo not drawn), the Percent Effect was 0.249% in assay [1]; 13% in assay [2]; -1.66% in [3]; 10.8% in assay [4]; 4.23% in the assay on Trypanosoma cruzi; -38.6% in [5]. Also, the Percent Effect was determined as 20.6% in [6]; 21.3% in the assay listed under Homo sapiens; 11.8% in assay [7]; 16.1% in assay [8]; 5.42% in [9].

`CCn1nc(C)c2nc(C(C)C)nc(NCCCO)c21`: the Percent Effect in [1] is -2.47%; in assay [2], 12%; in assay [3], 4.47%; in [4] it was 13.2%; in the assay with Trypanosoma cruzi, 1.97%; in assay [5] it was 0.176%. The Percent Effect was 12.6% in assay [6]; 33.7% in the assay filed under Homo sapiens; 4.23% in assay [7]; 12.8% in [8]; -6.99% in assay [9].

With `CCc1ccc(C(=O)N2CCN(CC(C)O)CC2)o1` (stereo not drawn), the Percent Effect in assay [1] is 0.315%; in [2] it was 21.1%; in assay [3], -5.4%; in assay [4], -6.92%; in the assay on Trypanosoma cruzi, 5.08%; in [5] it was 6.13%. Besides, the Percent Effect is 16.2% in [6]; 3.74% in the assay listed under Homo sapiens; 1.47% in assay [7]; 19.5% in assay [8]; -12.7% in assay [9].

Turning to `CC(C)C(C(=O)N1CCCN(Cc2nccn2C)CC1)N1CCCC1` (stereo not drawn), the Percent Effect in assay [1] was -1.38%; in assay [2], 21.6%; in [3], -0.295%; in [4], -3.06%; in the assay on Trypanosoma cruzi it was -1.58%; in [5], -2.77%. For the same compound, the Percent Effect in assay [6] was 10.6%; in the assay listed under Homo sapiens it was 20%; in assay [7] it was 2.97%; in assay [8], 13.4%; in [9], -5.79%.

For the compound `CCc1ccc(C(=O)N2CCN(CCS(C)(=O)=O)CC2)o1`, the Percent Effect in assay [1] is -3.79%; in [2], -5.26%; in assay [3] it was 3.96%; in [4] it was 8.99%; in the assay on Trypanosoma cruzi, -0.752%; in assay [5] it was 0.383%. For the same compound, the Percent Effect was determined as 4.18% in [6]; 10.7% in the assay listed under Homo sapiens; 5.39% in assay [7]; 7.32% in assay [8]; 0.21% in assay [9].

Regarding `Cc1nn(C)c(C)c1NC(=O)CN1CCCC1c1noc(C2CC2)n1` (stereo not drawn), the Percent Effect is 2.36% in assay [1]; 13.7% in assay [2]; -14.8% in assay [3]; 1.88% in assay [4]; -0.196% in the assay with Trypanosoma cruzi; 3.64% in assay [5]. For the same compound, the Percent Effect is 20.6% in assay [6]; -0.924% in the assay filed under Homo sapiens; 6.45% in [7]; 12.5% in assay [8]; -7.02% in [9].

On to `CC(C)N(C)C(=O)C1=NOC2(CCN(C(=O)c3ccc(Cl)cc3)C2)C1` (stereo not drawn), for which the Percent Effect is -0.137% in [1]; 5.48% in [2]; 1.89% in [3]; 5.19% in [4]; -7.54% with Trypanosoma cruzi; -1.6% in assay [5]. Further, the Percent Effect in assay [6] is 17.6%; in the assay filed under Homo sapiens, 27.1%; in [7], 8.33%; in assay [8] it was 8.64%; in [9], -3.93%.

Source of the values: ChEMBL document CHEMBL3988442, “University of Dundee, Small-Polar-MMV Screening Library” (2021).
